Screening data (PubChem BioAssay)
HEK293 tox – Cytotoxic Profiling in HEK 293 Cell Line of Diverse Libraries Using Quantitative High-Throughput Screening; HEK 293 viability, ATP luminescence (CellTiter-Glo), 48-72 h; Potency, µM (top dose mostly 115 µM), actives largely listed as inhibitors; AID 1345083, 2018; 6.6% of 94,000 active; note: nearly all actives have a fitted effect of over 60% in size
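Cells seeded first (HEK 293, 250 cells/well), then compound added by pintool. Incubation ran 48 or 72 hr at 37 degree Celsius. CellTiter-Glo was added and luminescence imaged after 10 min at room temperature.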
FLuc inh – Firefly luciferase inhibition profiling of diverse chemical library using quantitative high-throughput screening | Luciferin 4-monooxygenase (Photinus pyralis), P08659 | purified P. pyralis luciferase, luminescence, biochemical | Potency, µM (series often up to 115 µM), hits mostly inhibitors | 2.5% of 76,000 active; note: nearly all actives have a fitted effect of over 65% in size
Target sequence (P08659 whole entry, looked up): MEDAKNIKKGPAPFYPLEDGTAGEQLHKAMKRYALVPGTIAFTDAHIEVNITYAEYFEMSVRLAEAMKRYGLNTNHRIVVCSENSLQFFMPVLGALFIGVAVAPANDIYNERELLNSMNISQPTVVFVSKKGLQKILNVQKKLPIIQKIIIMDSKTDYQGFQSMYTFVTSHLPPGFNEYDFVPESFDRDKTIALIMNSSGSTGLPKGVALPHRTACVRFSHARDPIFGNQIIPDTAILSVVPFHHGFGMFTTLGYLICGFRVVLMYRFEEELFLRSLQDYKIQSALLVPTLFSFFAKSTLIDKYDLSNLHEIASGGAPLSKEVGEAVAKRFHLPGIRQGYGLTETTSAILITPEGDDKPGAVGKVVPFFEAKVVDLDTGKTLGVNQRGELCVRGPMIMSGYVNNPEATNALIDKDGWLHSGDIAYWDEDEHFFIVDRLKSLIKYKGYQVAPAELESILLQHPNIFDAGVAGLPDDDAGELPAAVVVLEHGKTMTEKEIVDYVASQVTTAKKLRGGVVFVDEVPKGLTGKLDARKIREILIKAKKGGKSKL
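Luminescence read by CCD imaging after purified firefly luciferase (10nM final) was added to substrate buffer holding 10uM D-luciferin and 10uM ATP, pH 7.5, pre-dosed with compound.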
hNpr1 antagonist – Natriuretic polypeptide receptor (hNpr1) antagonism - Primary qHTS | Atrial natriuretic peptide receptor 1 (Homo sapiens), P16066 | HEK293 hNpr1 GloSensor cGMP, ANP-stimulated luminescence | Potency, µM (top dose mostly 46.3 µM), actives largely listed as inhibitors | 1.6% of 76,000 active | AID 1347048, 2019; calls by dose curve; note: nearly all actives have a fitted effect of over 60% in size
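HEK293 cells stably expressing human Npr1 and cGMP GloSensor pGS-40F, loaded 2 h with 2% GloSensor reagent, given compound 30 min at room temperature. Luminescence read before and 20 min after 0.1 nM hNppA.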
NIH3T3 tox – Cytotoxic Profiling in NIH 3T3 Cell Line of Diverse Libraries Using Quantitative High-Throughput Screening. NIH 3T3 viability, CellTiter-Glo ATP luminescence, 48-72 h. 4.3% of 94,000 active. Potency, µM (doses to about 96.7 µM), hits mostly inhibitors; note: nearly all actives have a fitted effect of over 55% in size
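Luminescent ATP readout (CellTiter-Glo, 10 min RT) after 48 or 72 hr compound exposure of NIH 3T3 cells seeded at 400 cells/well in 1536-well format; quantitative HTS.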
Each line names hits and unclear results; the compound was inactive in the other large screens. A selection: hits, their analogues and other compounds. The true share with any hit is near 11%. Unless noted, calls come from the whole dose curve; as a rule, active = well fitted curve in the direction sought with a large enough effect; inconclusive = small, poorly fitted or top-dose-only effect, or another doubt; inactive = no such curve, though single readings can be large; an effect the other way counts as inactive or inconclusive.

CCN(Cc1ccccc1)c1ncncc1-c1nc(-c2ccccc2)no1	HEK293 tox 79µM, NIH3T3 tox inconclusive
CC1=C[C@@H](CNC(=O)Nc2cccc(C#N)c2)[C@H](C(C)C)C[C@H]1CC(=O)NCc1ccccn1	HEK293 tox inconclusive, NIH3T3 tox inconclusive
COCCNC(=O)c1nn(C)c2nc(-c3ccccc3OC)ccc12	none (no result: FLuc inh, hNpr1 antagonist)
COc1ccc(CNC(=O)CC[C@]23CC[C@](C)(O)C[C@H]2C(C)(C)C[C@@H]3NCc2ccccn2)cc1	HEK293 tox inconclusive
COCc1cc(C[C@@H]2C[C@H](NCC3CC3)C2(C)C)no1	none
Cc1cc(NC(=O)c2cc(-c3ccc[nH]3)n[nH]2)ccc1F	FLuc inh inconclusive
O=C(NCCCc1ccccc1)C1CCN(C(=O)c2ncn3c2COC(c2ccccc2)C3)CC1 (stereo not drawn)	FLuc inh 16µM
Cc1ccc(C2c3cc(OCc4nc(C(=O)NCC5CC5)co4)ccc3CCN2C(=O)C2CC2)cc1 (stereo not drawn)	HEK293 tox 35µM, NIH3T3 tox 28µM
COc1cc(F)ccc1-c1nccc2c(=O)cc(N(C)C3CCOCC3)oc12	NIH3T3 tox inconclusive
CC(C)c1noc([C@@H]2C[C@H]3C(=O)NCCCCCCN(C(=O)CC4CCCCC4)[C@H]3C2)n1	HEK293 tox inconclusive, NIH3T3 tox inconclusive
CN1C(=O)CO[C@H](c2ccc(NC(=O)c3cccc(C#N)c3)cc2)[C@H]1CO	none
O=C1CC2(CCN(C(=O)C3CCN([S+](=O)([O-])c4cccs4)CC3)CC2)Oc2ccccc2N1	HEK293 tox 28µM, NIH3T3 tox inconclusive (no result: FLuc inh, hNpr1 antagonist)
Cc1cccc(N(C)c2ccc3nnc(-c4cc(C#N)ccn4)n3n2)c1	HEK293 tox inconclusive, hNpr1 antagonist inconclusive, NIH3T3 tox inconclusive
Cc1cn2nc(C(=O)Nc3ccc4c(c3)OCCO4)cc2c(N2CCSCC2)n1	HEK293 tox inconclusive, FLuc inh 11.2µM
CN(Cc1ccc(F)cc1)Cc1cnc(S(C)(=O)=O)n1CCCc1ccccc1	HEK293 tox 20µM, NIH3T3 tox inconclusive
COc1ccccc1-c1cccc(C(=O)N2CCN(C(=O)N(C)C)CC2)c1	HEK293 tox inconclusive (no result: FLuc inh, hNpr1 antagonist)
O=C(c1nc(-c2ccccc2)c2ccccn12)N1CCOCC1	HEK293 tox 89.1µM, NIH3T3 tox inconclusive
Cc1cn2nc(C(=O)NCc3ccccc3C)cc2c(N(C)Cc2ccccc2)n1	HEK293 tox inconclusive, NIH3T3 tox inconclusive
Cc1ccc(-c2noc(-c3nc(-c4ccccn4)no3)n2)cc1	FLuc inh 18µM
Cc1cn2nc(C(=O)NC3CCCCCC3)cc2c(N2CCSCC2)n1	HEK293 tox 44.7µM, NIH3T3 tox inconclusive
O=C(NCc1ccc(F)cc1)c1cc(-c2ccc(F)cc2)c2nncn2n1	none (no result: FLuc inh, hNpr1 antagonist)
CC(C)c1nc2c(c(-c3ccc(O)cc3)n1)CCN(Cc1ccccc1)CC2	HEK293 tox inconclusive, NIH3T3 tox inconclusive
Cc1ccc(O)c(CN2CCCC(c3nc(CC(C)C)no3)C2)c1 (stereo not drawn)	HEK293 tox inconclusive, NIH3T3 tox inconclusive
COc1ccc(-c2nc(-c3c(C)noc3C)cc3cc(CO)oc23)cn1	HEK293 tox inconclusive, NIH3T3 tox inconclusive
C=CCOc1c(OC)ccc2c1CN(CC1CC1)C(=O)CCN2C[C@@H](O)COCc1ccccc1	HEK293 tox 45µM, NIH3T3 tox inconclusive (no result: FLuc inh, hNpr1 antagonist)
Cc1nn(-c2ccc(C(F)(F)F)cc2)c(C)c1[C@@H]1C=C[C@@H](NC(=O)COCC(=O)O)C1	none
Cc1oc(C(O)c2ccccc2F)nc1C(=O)Nc1ccc2[nH]ccc2c1 (stereo not drawn)	HEK293 tox 100µM, FLuc inh 63.1µM, NIH3T3 tox inconclusive
O[C@@H]1C[C@@H](c2nc(-c3ccccc3)no2)N(Cc2ncc[nH]2)C1	FLuc inh 22.4µM
Cc1ccc(NC(=O)N2CCC[C@H]2c2nc(-c3ccc(F)cc3)n[nH]2)cc1C	HEK293 tox inconclusive, NIH3T3 tox 28.2µM (no result: FLuc inh, hNpr1 antagonist)
Cc1noc2c(NCC3CCOCC3)cc(-c3ccc(Cl)cc3)nc12	HEK293 tox 100µM, NIH3T3 tox inconclusive
CSc1ccc(NC(=O)c2ccc3c(c2)N(C)C2CCCCN2C3=O)cc1 (stereo not drawn)	HEK293 tox inconclusive, FLuc inh 45µM, NIH3T3 tox inconclusive
Cn1ccnc1C(=O)N1CCc2nn(C)c(=O)n2CC1	none
CSc1ccccc1C(=O)N(C)C1CCCN(CCCc2ccccc2)C1 (stereo not drawn)	HEK293 tox inconclusive
CNC(=O)[C@@H]1C[C@H](n2cc(CN(C)C(=O)NCC3CCCCC3)nn2)CN1	HEK293 tox inconclusive
CCN1CCN(CCNC(=O)c2cc(-c3ccc(Cl)cc3)cn2C)CC1	HEK293 tox 25µM, NIH3T3 tox inconclusive
COCCN1Cc2ccc(NCc3ccccc3)nc2C(C)(C(=O)Nc2ccccc2)C1 (stereo not drawn)	HEK293 tox 50µM, NIH3T3 tox inconclusive
CNC(=O)c1nc2cccnc2n(-c2ccc(N(C)C)cc2)c1=O	none (no result: FLuc inh, hNpr1 antagonist)
O=C(COc1ccc(-c2nnc3n2CCCC3)cc1)NCc1ccccc1	none
CN(Cc1ccc(F)cc1)C(=O)C(C)(C)C	none
CNC(=O)c1cc(C2CC2)nc2c1c(C1CCN(C(=O)c3ccccc3C)CC1)nn2C	none (no result: FLuc inh, hNpr1 antagonist)
COc1ccccc1CCNC(=O)C1CC(c2ccc(F)c(C)c2)CN(C(=O)C2CC2)C1 (stereo not drawn)	HEK293 tox 35.5µM, NIH3T3 tox 39.8µM
O=C(COc1ccc(Cl)cc1)N1CCN(c2cc(-c3ccccc3)[nH]n2)CC1	HEK293 tox 89.1µM, NIH3T3 tox inconclusive
COc1ccc(-c2cn3cc(C(=O)N(C)C)nc3s2)cc1	HEK293 tox inconclusive, NIH3T3 tox 89µM (no result: FLuc inh, hNpr1 antagonist)
O=C1[C@@H]2C[C@@H](CN2Cc2ccc3c(c2)OCO3)Oc2ccccc2N1Cc1ccccn1	HEK293 tox 79µM, NIH3T3 tox inconclusive
COCC(=O)N[C@H]1C[C@@H](Cc2cc(-c3ccc(OC)cc3)on2)C1(C)C	HEK293 tox 35µM, FLuc inh inconclusive, NIH3T3 tox 56µM
Cc1noc(C)c1-c1cc2cc(CO)oc2c(NC2CCOCC2)n1	HEK293 tox inconclusive, NIH3T3 tox 25.1µM
O=C1NCCCCCCN(Cc2ccncc2)[C@@H]2CN(C(=O)C3(c4ccccc4)CC3)CC[C@@H]12	none
CCOc1ccc(NC(=O)Cn2c(=O)n(-c3ccccc3)c(=O)c3c2cc(C)n3C)cc1	none
CCc1nn(-c2ccccc2)c(Oc2cccc(C)c2)c1CCC(=O)N1CCOCC1	HEK293 tox 40µM, NIH3T3 tox inconclusive
COc1ccccc1N1CCCc2ncc(C(=O)Nc3ccc4[nH]ccc4c3)cc21	HEK293 tox inconclusive, NIH3T3 tox inconclusive
